{"source": "PubChem BioAssay (NCATS)", "note": "Inconclusive results are not listed. Values without a mark were called inactive. Calls come from the whole dose curve.", "data": [{"assay": "qHTS for inhibitors of Rabies Virus screened against the NCATS CANVASS Library (AID 1347402); note: 0% is about no effect", "details": "Rabies virus infection cell assay; series mostly up to 45.9 µM; activity change, negative = inhibition: at the top concentration", "values": [{"compound": "C[C@@]12CCC[C@@](C)(C(=O)OP(=O)(O)OC[C@H]3O[C@@H](n4cnc5c(N)ncnc54)[C@H](O)[C@@H]3O)[C@H]1C[C@@H](O)[C@@]13C[C@@H](CC[C@@H]21)[C@](C)(O)C3", "activity change, negative = inhibition": "-14.5%"}, {"compound": "C=C[C@@]1(C)CC[C@@H]([C@H](C)C(C)=O)O1", "activity change, negative = inhibition": "7.36%"}, {"compound": "CC(C)(Br)[C@@H](Cl)C[C@H](Br)[C@](C)(Cl)/C=C/Br", "activity change, negative = inhibition": "-28.5%"}, {"compound": "CC(=O)O[C@H]1c2ccccc2-c2c3c(cc4c2[C@@H]1N(C(C)=O)CC4)OCO3", "activity change, negative = inhibition": "-30.6%"}, {"compound": "C[C@@]12CCC[C@@](C)(C(=O)O)[C@H]1C[C@@H](O)[C@@]13C[C@@H](CC[C@@H]21)[C@](C)(O)C3", "activity change, negative = inhibition": "14.1%"}, {"compound": "CS/C=C/C(N)=O", "activity change, negative = inhibition": "-10.9%"}, {"compound": "CC(C)=CCC/C(C)=C/Cc1cc([C@@H]2CC(=O)c3c(cc(O)c(CC=C(C)C)c3O)O2)ccc1O", "activity change, negative = inhibition": "-22.1%"}, {"compound": "CO[C@@H]1[C@H](O)[C@@H](C)O[C@@H](OC[C@@H]2C(C)OC(=O)/C=C/[C@H](C)C(O[C@@H]3O[C@H](C)CC4(OC(=O)O[C@@H]4C)C3O)[C@@H](C)CC(C)C(=O)/C=C/[C@H]3OC23)[C@@H]1OC", "note": "(some centres not stated)", "activity change, negative = inhibition": "-12.7%"}, {"compound": "Oc1ccc(C2c3c(O)cc(O)cc3[C@@H]3C(c4ccc(O)cc4)c4c(O)cc(O)cc4[C@H]23)cc1", "note": "(some centres not stated)", "activity change, negative = inhibition": "-26.7%"}, {"compound": "CC1=C(C)C(=O)OC(C(C)C2(O)CCC3C4C5OC5C5(O)CC=CC(=O)C5(C)C4CCC32C)C1", "note": "(configuration not stated)", "activity change, negative = inhibition": "-2.28%"}, {"compound": "COc1ccc2cc(NC(=O)C3=NO[C@H]4[C@H](O)C=C[C@@H](Cl)[C@@]4(O)C3)c(=O)oc2c1OC", "activity change, negative = inhibition": "-7.85%"}, {"compound": "O=Cc1ccc2n1C[C@]1(C[C@H](O)[C@@H](CO)O1)OC2", "activity change, negative = inhibition": "-10.2%"}, {"compound": "CCCCCCC[C@@H](C/C=C/CCC(=O)NCCc1c[nH]c2ccccc12)OC", "activity change, negative = inhibition": "-30.3%"}, {"compound": "CC[C@@H]1C[C@@]2(CC)OC(=O)[C@@]3(CC)[C@H](CC)[C@@H]1[C@@H]23", "activity change, negative = inhibition": "-2.6%"}, {"compound": "C=C1C[C@@]23C=CC(=O)[C@@](C)(CCCC(C)C(=O)O)[C@@H]2C[C@@H]1CC3", "note": "(some centres not stated)", "activity change, negative = inhibition": "-9.66%"}, {"compound": "COc1cc2ccc(=O)oc2c(O)c1O[C@@H]1O[C@H](CO)[C@@H](O)[C@H](O)[C@H]1O", "activity change, negative = inhibition": "7.6% [at 27.4 µM]"}, {"compound": "COc1cc(/C=C/C(=O)O)ccc1O", "activity change, negative = inhibition": "-5.38%"}, {"compound": "Cc1cc(O)cc2oc(C[C@H](C)O)cc(=O)c12", "activity change, negative = inhibition": "-15.3%"}, {"compound": "C/C(=C\\[C@@H](C)CC/C=C/CC/C=C/C(=O)O)[C@@H](O)[C@H](C)C(=O)CCCC1CC(=O)NC(=O)C1", "activity change, negative = inhibition": "-3.87%"}, {"compound": "C=C[C@]1(C)CC[C@@H]([C@H](C)C(=O)/C=C/C(C)(C)O)O1", "activity change, negative = inhibition": "-10.2%"}, {"compound": "COc1cc(C2OCC3C(c4ccc(O)c(OC)c4)OCC23)ccc1O", "note": "(configuration not stated)", "activity change, negative = inhibition": "3.04% [at 9.14 µM]"}, {"compound": "CO[C@@H]1[C@H](O)[C@@H](C)O[C@@H](OC[C@H]2/C=C/C=C/C(=O)C(C)C[C@H](C)C(O[C@@H]3O[C@H](C)CC4(OC(=O)O[C@@H]4C)C3O)[C@@H](C)/C=C/C(=O)OC2C)[C@@H]1OC", "note": "(some centres not stated)", "activity change, negative = inhibition": "-9.7%"}, {"compound": "O=C1CCC(=O)N(O)CCCCCNC(=O)CCC(=O)N(O)CCCCCNC(=O)CCC(=O)N(O)CCCCCN1", "activity change, negative = inhibition": "-13%"}, {"compound": "CC12C[C@]3(O)O[C@@H](O1)[C@]1(COC(=O)c4ccccc4)[C@@H]3CC21OC1OC(CO)C(O)C(O)C1O", "note": "(some centres not stated)", "activity change, negative = inhibition": "-4.13%"}, {"compound": "CO[C@H]1/C=C/CC[C@@H](S[C@@H]2O[C@H](CO)[C@@H](O)[C@H](O)[C@H]2O)CC(=O)O[C@@H](/C(C)=C/[C@H](C)C(=O)CCCC2CC(=O)NC(=O)C2)[C@@H](C)[C@@H]1O", "activity change, negative = inhibition": "-23.8% [at 0.021 µM]"}, {"compound": "COC(=O)[C@]1([C@H]2CCC(=O)O2)CC(=O)c2c(O)cc(C)cc2O1", "activity change, negative = inhibition": "-10.4%"}, {"compound": "C=C[C@]1(C)CC[C@@H]([C@H](C)C(=O)/C=C/C(C)C)O1", "activity change, negative = inhibition": "-3.71%"}, {"compound": "CC1C(=O)C23CCC1C[C@]21O[C@@H]2C(C)(C)C=CC(=O)[C@@]23COC1=O", "note": "(some centres not stated)", "activity change, negative = inhibition": "-6.78%"}, {"compound": "CC(=O)[C@@H]1[C@@H](O)C[C@H]2[C@]3(C)CC[C@H]4C(C)(C)CCC[C@]4(CO)[C@H]3C[C@H]3OC(=O)[C@@H]1[C@@]32C", "activity change, negative = inhibition": "-19%"}, {"compound": "C=C1C[C@@]23C=CC(=O)[C@@](C)(CCC(=O)Nc4c(O)ccc(C(=O)O)c4O)C2C[C@@H]1CC3O", "note": "(some centres not stated)", "activity change, negative = inhibition": "3.39%"}, {"compound": "C=C1C[C@@]23C=CC(=O)[C@@](C)(CCC(=O)Nc4c(OC5O[C@H](CO)[C@@H](O)[C@H](O)[C@H]5O)ccc(C(=O)O)c4O)C2C[C@@H]1CC3", "note": "(some centres not stated)", "activity change, negative = inhibition": "7.66%"}, {"compound": "C=C[C@@]1(C)CC[C@@H]([C@H](C)C(=O)/C=C/C(C)C)O1", "activity change, negative = inhibition": "0.952%"}]}]}
